This note sets out measurements from PubChem BioAssay AID2314 (National Center for Advancing Translational Sciences (NCATS), 2010).

Each structure is given as a SMILES string. “And” between values parts separate entries of the source, which are not always exact repeats. Identical values can stand only once. In all, about 300,000 compounds went through this assay and about 37,000 (12%) were called active. No stated cut-off is given here; in the data, active means max response mostly above about 13% (no sharp cut-off); inactive means mostly below about 14%. The list comes from a sample in which actives are over-represented; it also holds similar structures and randomly drawn compounds. The source holds several records for some structures; these can differ, active in one and inactive in another.

The test in a line: Cycloheximide Counterscreen for Small Molecule Inhibitors of Shiga Toxin. Further: read at 38.3 µM for the half of the compounds with a filed dose; 0% is about no effect. As to conditions: cell reporter, cycloheximide protein synthesis inhibition counterscreen; stronger effect = higher value.
In the case of `C/C(=N\NC(=O)Cc1ccc(Cl)cc1)c1ccccn1`, the max response was -1.28% (inactive). With `O=C(Nc1cccnc1Cl)c1cc(-c2cccc(Cl)c2)on1`, the max response was -5.45% (inactive).

Regarding `Clc1ccccc1SCc1nc2ccccc2[nH]1`, the max response is 52.8% (active). `Cc1ccc(C)c(N2CCN(C(=O)CCCn3c(=O)c4cccn4c4cccnc43)CC2)c1`: the max response was -1.51% (inactive).

`CCc1ccc(-c2nnn(Cc3nc4ccccc4s3)n2)cc1`: the max response is 38.7% (active). The figure for `CC(=O)N1CCN(c2ccccc2NC(=S)NC(=O)c2cc3ccccc3o2)CC1` is -8.35% (inactive).

In the case of `Cc1oc2c(C)c3oc(=O)c(CC(=O)N[C@@H](CC(C)C)C(=O)N[C@@H](Cc4ccccc4)C(=O)O)c(C)c3cc2c1C`, the max response is -3.89% (inactive).

For the compound `CCOC(=O)C(=O)Nc1nc(-c2ccccc2)c(CC)s1`, the max response was -3.08% (inactive). For the compound `CCCCC(=O)Nc1c2c(nn1-c1ccc([N+](=O)[O-])cc1)CS(=O)(=O)C2`, the max response is -4.82% (inactive). The figure for `CCNC(=O)CSc1nc(-c2ccccc2)cs1` is 44% (active). For the compound `COc1ccc(/C=C2\SC(=N)N(c3ccc(F)cc3)C2=O)cc1`, the max response is -4.26% (inactive). Under `Cc1ccc2c(c1)C(c1ccccc1)N(C(=O)c1ccc(F)cc1)CC(=O)N2` (centres undefined) stands -3.35% (inactive); under `COc1cc(OC)cc(C(=O)NC(=S)N2CCN(c3ccc(C(F)(F)F)cc3[N+](=O)[O-])CC2)c1`, 4.72% (inactive); under `COc1ccc(CN2CCc3nc(Nc4ccccc4)ncc3C2)c(OC)c1OC`, 12.2% (inactive).

With `N#Cc1ccc(C2N=C(c3ccccc3)NO2)cc1` (centres undefined), the max response is 50.7% (active).

As to `NC1=NC(=O)C(Cc2cccc(Cl)c2Cl)S1` (centres undefined), the max response is -1.63% (inactive). The figure for `Cc1ccc(CN2CCCOCCS2(=O)=O)cc1` is 0.911% (inactive); for `CCOc1ccc(N(CC(=O)Nc2cccc(OC)c2)S(C)(=O)=O)cc1` it is 27.2% (active); for `COc1cc(SC)ccc1C(=O)Nc1cc(C)ccn1` it is 40.1% (active). With `CCC1(CC)NC(=O)N(CC(=O)OCC(=O)NC(=O)c2ccccc2)C1=O`, the max response is -1.66% (inactive).

In the case of `O=C(COc1ccc2c3c(c(=O)oc2c1)CCCC3)NCC(O)c1ccccc1` (centres undefined), the max response is -1.36% (inactive). Under `CCN1CC(CN(C)Cc2nc(-c3ccc(Cl)cc3)no2)CC1=O` (centres undefined) stands 6.16% (inactive); under `CCc1ccc(C(=O)COC(=O)c2ccco2)cc1`, 42.3% (active). The figure for `CCC(C)(C)n1nnnc1C(c1ccc(OC)c(OC)c1)N1CCN(C(=O)c2ccco2)CC1` (centres undefined) is -2.11% (inactive); for `COc1ccc(C2=NOC3(CC(=O)N(c4ccc(C)cc4)C3=O)C2)cc1` (centres undefined) it is 14.2% (inactive). The figure for `COc1cc(C(=O)NCc2ccncc2)cc(Br)c1OCc1ccccc1` is -7.17% (inactive); for `NC(=O)C1=C[C@H](c2csc3ccccc23)C[C@H](OCc2ccc(CO)cc2)O1` it is 20.4% (active); for `CS(=O)(=O)N1CCN=C1SCc1ccc(F)cc1` it is -2.32% (inactive).

Take `COC(=O)c1ccccc1Sc1c(/C=N/OCc2ccc(Cl)cc2)c(C(F)(F)F)nn1C`: the max response is 3.42% (inactive). The figure for `Cc1ccc(CC(=O)Nc2cccc(C#N)c2)cc1` is 14.1% (inactive); for `Cc1ccc(Cn2ccc(NC(=O)c3cc(C(C)C)on3)n2)cc1` it is 48% (active). For the compound `CC1=C[C@H]2Cc3cc(C)cc(C)c3S(=O)(=O)[C@@H]2C=C1`, the max response is -2.12% (inactive). The figure for `CS(=O)(=O)N(CC(=O)N1CCN(c2cccc(Cl)c2)CC1)c1ccccc1` is -1.4% (inactive); for `Cc1cccnc1NC(=O)c1cccc(S(=O)(=O)N2CCN(c3ccc(F)cc3)CC2)c1` it is -1.47% (inactive). The figure for `COCCCNC(=S)NNC(=O)C(O)(c1ccccc1)c1ccccc1` is -2.66% (inactive); for `COc1ccccc1N1CCC(N2CCN(CC(C)(C)C)C(CCO)C2)CC1` (centres undefined) it is 1.35% (inactive).

As for `COc1ccc(C2/C=C\CN(CC(C)C)CC(=O)N2Cc2ccc(F)cc2)cc1` (centres undefined), the max response was -4.65% (inactive) and -3.5% (inactive). As for `COc1cccc(NC(=O)N2C3CCCC2CC(NC(C)=O)C3)c1` (centres undefined), the max response is -3.34% (inactive).

`COc1ccc(CC(=O)Nc2ccc(-c3nnc(-c4ccccc4)o3)cc2)cc1`: the max response is 10.6% (active). Consider `COc1ccc(/C=C(\C#N)C(=O)ONC2=NCCCCC2)cc1`, for which the max response was 9.41% (inactive). Under `CCCCCC1CC(COc2ccccc2)OC1=O` (centres undefined) stands -2.67% (inactive); under `N#CCSc1nc(-c2ccccc2)nc2ccc(F)cc12`, -2.28% (inactive). Under `CN(Cc1ccccc1)C(=O)C(=O)c1cn(CC(=O)N2CCCC2)c2ccccc12` stands -3.43% (inactive).

Turning to `CCCCCC(O)(CCN1CCCCC1)c1ccccc1` (centres undefined), the max response was -2.5% (inactive). As for `CCC(C)c1ccccc1NC(=O)CN(C)CC(=O)Nc1ccccc1SC` (centres undefined), the max response was -13.3% (inactive). For `CC1Sc2ccc(S(=O)(=O)CCC(=O)NCc3ccccc3Cl)cc2NC1=O` (centres undefined), the max response was -2.98% (inactive). The figure for `Cc1ccc(C)c(OCc2cc(C(=O)N3CCN(c4cnccn4)CC3)no2)c1` is 19.7% (inactive).

Regarding `N#C/C=C/N1CCN(Cc2ccc3c(c2)OCO3)CC1`, the max response is -4.02% (inactive). The figure for `CC1CN(C(=O)CCC(=O)NCc2cccnc2)c2ccccc2O1` (centres undefined) is 0.76% (inactive); for `Cc1ccc(CNCc2ccc3c(c2)OCO3)c(C)c1` it is 0.612% (inactive); for `Cc1cc(C)nc(N/N=C/c2c(C)oc3ccccc23)n1` it is 1.89% (inactive).

For the compound `CN(C)c1ccc(/C=C/C(=O)c2ccc(O)cc2)cc1[N+](=O)[O-]`, the max response is 61.3% (active).

With `O=C(Nn1cnc2ccccc2c1=O)c1ccccc1`, the max response is 18% (inactive). Under `CN(CC(=O)Nc1ccc(F)cc1)CC(=O)Nc1ccc(Cl)c(S(=O)(=O)N2CCOCC2)c1` stands -2.41% (inactive); under `Cn1c(-c2ccco2)nc2cc3ccccc3cc21`, 16.7% (active); under `O=[N+]([O-])c1cc([N+](=O)[O-])c2cccnc2c1O`, 5.27% (inactive). Under `Cc1sc2nc(SCC(N)=O)n(C)c(=O)c2c1C` stands -2.39% (inactive). The figure for `O=C(Nc1ccc(Br)cc1)c1cccc(NC(=O)C2C3CC4OC(=O)C2C4C3)c1` (centres undefined) is 14% (inactive); for `O=C(N[C@@H](Cc1ccccc1)C(=O)OCc1ccccc1)c1nc[nH]c1C(=O)N[C@@H](Cc1ccccc1)C(=O)OCc1ccccc1` it is -1.4% (inactive); for `Cc1ccc2cc(C)c(N3CCN(c4ccc(F)cc4)CC3)nc2c1` it is 10.1% (inactive).

`Cc1ccc(SCC(=O)Nc2ncc(C)s2)cc1`: the max response is 25% (active). Take `CCCCNC(=O)N1CCCC(N(C)CCc2ccc(OC)c(OC)c2)C1` (centres undefined): the max response is -0.786% (inactive). Under `CN(C)C(=O)c1ccc2c(c1)C1C3CCC(C3)C1C(c1ccccc1)N2` (centres undefined) stands -4.56% (inactive). Under `Cc1ccc(OCCOc2cccc(/C=N/NC(N)=O)c2)cc1` stands 15.2% (active); under `O=S(=O)(NC1CC1)c1ccc(F)c(F)c1`, -2.05% (inactive); under `COc1ccc(S(=O)(=O)NCCc2cc3ccc(C)c(C)c3[nH]c2=O)cc1`, -6.24% (inactive). Under `NC(=O)c1c(Nc2nc3c(F)cccc3s2)sc2c1CCCC2` stands 17.8% (active); under `Cc1[nH]c2ccccc2c1C(=O)CN1CCCC(C)C1` (centres undefined), 4.44% (inactive). On to `O=C(CC1C(=O)NCCN1Cc1ccc(-c2ccccc2)cc1)NCC1CCOCC1` (centres undefined), for which the max response is -0.46% (inactive). The figure for `O=C1C[C@@H](c2ccc3ccccc3c2)N1S(=O)(=O)c1ccccc1[N+](=O)[O-]` is -1.77% (inactive); for `CCc1ccccc1OCC(=O)Nc1ccc2c(c1)OCCO2` it is 35.2% (active); for `CC(=O)c1ccc(N2CCN(C(=O)C3CCN(S(=O)(=O)c4ccc5c(c4)CC(C)N5C(=O)C4CC4)CC3)CC2)cc1` (centres undefined) it is -0.93% (inactive). Under `CN(C(=O)C1CCN(c2ncnc3c2nc2n3CCCCC2)CC1)C1CCCCC1` stands -1.8% (inactive); under `O=C(CN1CCN(c2ncc(C(F)(F)F)cc2Cl)CC1)Nc1ccc2c(c1)OCO2`, 2.27% (inactive). Under `Cn1cc[n+](C)c1COc1ccc(C=O)cc1` stands 1.36% (inactive).

Turning to `CC(=O)Nc1ccccc1C(=O)C(=O)Nc1ccc(F)cc1`, the max response was 11.7% (inactive). The figure for `CCOc1ccc(CN2CCNC(=O)C2CC(=O)NCCCC2CCCC2)cc1` (centres undefined) is 16.3% (inactive).

As for `O=C(c1cc(-c2ccccc2O)on1)N1CCCC1`, the max response was 35% (active). Under `Cc1ccccc1/[N+]([O-])=C/c1ccncc1` stands 9.27% (inactive). The figure for `CCC1C(=O)c2ccccc2N(C)C1=O` (centres undefined) is -0.886% (inactive); for `CCc1ccnc(NC(=O)Nc2ccc(OCc3ccccc3)cc2)c1` it is 4.28% (inactive); for `Cc1ccc2c(=O)oc(N(C)C)nc2c1` it is -3.11% (inactive). On to `O=C(NC1CCCCCC1)c1cccnc1Sc1ccc(Cl)cc1`, for which the max response is -2.31% (inactive). For `N#C/C(=C(/O)COC(=O)COc1ccc(Cl)cc1)c1nc2ccccc2[nH]1`, the max response was -7.7% (inactive). Regarding `CN(C)/C=C/C(=O)c1ccccc1F`, the max response is 5.51% (inactive). The figure for `O=C(Cn1c[n+](CC(=O)c2ccc([N+](=O)[O-])cc2)cn1)c1ccc([N+](=O)[O-])cc1` is 1.46% (inactive) and 22.2% (active). `Cc1cc(C)c(OCC(=O)N/N=C/c2ccco2)c(C)c1`: the max response was -3.21% (inactive).

Regarding `Cc1ccc(OCC(=O)Nc2ccc(-c3nc4ncccc4o3)cc2)cc1`, the max response was -0.121% (inactive).

As for `C=CCc1ccccc1OCC(=O)N/N=C/c1ccccc1OCC`, the max response is 9.76% (inactive). The figure for `Cc1cc(=O)oc2c3c(cc(OCC(=O)NCc4ccccn4)c12)OC(C)(C)CC3` is -2.86% (inactive). Under `Cn1c(=NC(=O)CSCC(=O)N2CCOCC2)sc2ccccc21` stands 11% (inactive); under `CN(CC1CCCO1)S(=O)(=O)c1ccc(C(=O)Nc2ccc(F)cc2)cc1` (centres undefined), 3.84% (inactive).

Regarding `CCc1ccc(N2CC(O)=C(c3nc4ccccc4c(=O)[nH]3)C2=N)cc1`, the max response was 4.62% (inactive). The figure for `Cn1c(=NC(=O)c2cnccn2)sc2ccccc21` is 26% (active).
